# Giardia killer = Giardia lamblia killing; activity change, % at 7.66 µM, hits read low; 340,000 tested, 0.15% active; Giardia lamblia trophozoite viability; in the data active = activity change below about -80%; inconclusive = between about -30% and that limit;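 note: parasites exposed to compound for two days anaerobically before the ATP read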
#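 Trophozoites 100 cells/well + cpd; 48 hrs, 37 deg C, anaerobic. ATPLite 1-Step added, 15-30 min RT, luminescence read (ATP-based viability).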
# ELG1 repair inh = inhibitors of ELG1-dependent DNA repair in HEK293T cells. HEK293T ELG1-luciferase reporter, luminescence, 16 h; DNA damage induced by 5-fluorouridine. Potency, µM (titrated, usually from 46.1 µM), actives largely listed as inhibitors. 330,000 tested, 2.3% active; note: nearly all actives have a fitted effect of over 55% in size
#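 Step one: seed 2,000 cells per well. Step two: pin-transfer compound or DMSO alongside 5-fluorouridine. Step three: incubate 16 hr, 37 °C, 5% CO2. Step four: add ONE-Glo, wait 30 min, read luminescence.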
# p53 reactivation = restores transcriptional activity of mutant p53; H1299 p53-A138V BP100-luciferase reporter, luminescence, 24 h; Potency, µM (highest dose often 92.2 µM), most hits filed as activators; 320,000 tested, 0.063% active; AID 504706; note: nearly all actives have a fitted effect of over 45% in size
#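 H1299 (p53-null), stable ts p53-A138V + BP100-Luc; 1000 cells/well, Opti-MEM/10% FBS; cpd 4 pt, 1:5; 24 h, 37 deg C, 5% CO2; detection reagent 10 min RT; luminescence.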
# BRCA1 expr act = increases BRCA1 expression. MCF7-BRCA1-FFLuc reporter, luminescence, 48 h; response scale: scaled: vehicle 0%, 10 µM genistein 100%. Potency, µM (series often up to 46.1 µM), usual class: activators. 380,000 tested, 1.1% active. AID 624202; note: nearly all actives have a fitted effect of over 80% in size
#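 48 h compound treatment of MCF7-BRCA1-FFLuc cells (phenol-red free MEM, 37 °C), then 15 min with luciferase substrate and luminescence imaging.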
# VP16 counter = inhibits Gal4-VP16 luciferase reporter, ROR gamma counter-screen | Drosophila S2 Gal4-VP16 UAS-luciferase, luminescence, 20 h | Potency, µM (series often up to 53.6 µM), most hits filed as inhibitors | 310,000 tested, 3.5% active;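 note: Gal4-VP16 expression switched on by copper sulfate through the metallothionein promoter; nearly all actives have a fitted effect of over 50% in size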
# RORgamma inh = inhibitors of mouse ROR gamma transcriptional activity; 310,000 tested, 5.4% active; Drosophila S2 Gal4-RORgamma UAS-luciferase reporter, 20 h; P51450; AID 2551; Potency, µM (titrated, usually from 53.6 µM), actives largely listed as inhibitors; note: nearly all actives have a fitted effect of over 60% in size
# Target sequence (P51450 whole entry, looked up, the tested form may be a part): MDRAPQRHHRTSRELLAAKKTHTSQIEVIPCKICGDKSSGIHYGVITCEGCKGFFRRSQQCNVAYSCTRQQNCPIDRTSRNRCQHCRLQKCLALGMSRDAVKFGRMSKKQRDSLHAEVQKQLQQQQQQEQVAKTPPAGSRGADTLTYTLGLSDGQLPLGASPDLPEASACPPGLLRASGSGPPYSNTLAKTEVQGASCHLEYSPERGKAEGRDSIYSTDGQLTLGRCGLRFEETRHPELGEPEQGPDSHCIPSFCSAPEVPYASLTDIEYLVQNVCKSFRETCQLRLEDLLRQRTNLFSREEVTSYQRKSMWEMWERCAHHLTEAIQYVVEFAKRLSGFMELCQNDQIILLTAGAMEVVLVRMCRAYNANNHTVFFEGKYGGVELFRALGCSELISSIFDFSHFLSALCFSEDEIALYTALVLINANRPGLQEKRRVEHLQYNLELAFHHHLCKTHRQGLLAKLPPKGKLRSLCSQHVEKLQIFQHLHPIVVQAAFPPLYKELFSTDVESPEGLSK
#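 Drosophila S2 cells stably expressing Gal4-DBD/mouse RORγ fusion under metallothionein promoter plus UAS-luciferase; compound 1 h, then 700 uM CuSO4 induction for 20 h at ambient temperature; inhibition read as reduced luminescence.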
# Numbers stand for hits; . = inactive; ? = inconclusive; / = not tested or not shown; ! = not active in a repeat; [ ] = dose if it differs, or a comment. Compounds with a hit are over-represented: about 7.6% of the library has one in this group of screens. Unless noted, calls come from the whole dose curve; as a rule, active = well fitted curve in the direction sought with a large enough effect; inconclusive = small, poorly fitted or top-dose-only effect, or another doubt; inactive = no such curve, though single readings can be large; an effect the other way counts as inactive or inconclusive.
SMILES,Giardia killer,ELG1 repair inh,p53 reactivation,BRCA1 expr act,VP16 counter,RORgamma inh
O=C(c1ccco1)N1CCN(c2ccc(Cl)cc2)CC1,.,?,?,11.2µM,?,?
CCc1nnc(NC(=O)C2CCCO2)s1 (configuration not stated),.,?,.,.,.,.
Cc1ccc(-c2cc(C(=O)N3CCCc4ccccc43)c3ccccc3n2)cc1,.,?,.,.,.,.
COC(=O)c1ccc(-n2c(C)cc(C(=O)CCl)c2C)cc1,.,?,.,.,.,11µM
COc1ccccc1OCCn1nnc2ccccc21,.,?,?,?,.,.
O=C(NCN1CCc2ccccc2C1)c1ccccc1,.,.,.,.,.,.
Cc1ccc(-c2nnc(Nc3ccc(C(=O)N(C)C)cc3)c3ccccc23)cc1S(=O)(=O)NCC1CCCO1 (configuration not stated),.,20.6µM,.,.,.,.
CCOC(=O)[C@@H]1[C@H]2COc3cc(OC)ccc3[C@@H]2N2C(=O)N(c3cccc(Cl)c3)C(=O)[C@@]12C,.,.,.,.,.,11µM
O=C(Nc1nc2c(s1)CCCC2)c1ccc(S(=O)(=O)N2CCCc3ccccc32)cc1,.,.,.,.,?,11µM
COc1cc2c(cc1NC(=O)COCC(=O)O)oc1ccccc12,.,.,.,.,.,.
O=C(Cc1ccc(Br)cc1)NC1CCCCC1,.,?,.,.,.,?
COc1ccc(-c2cc(-c3nnc(COC(=O)c4ccncc4)o3)c3ccccc3n2)cc1OC,.,18.3µM,.,.,.,.
COc1ccc(/C=N/Nc2cc(C)nc3ccc(OC)cc23)c(OC)c1,.,?,.,.,10µM,11.2µM
C=CCC[C@H](Cc1ccc(F)cc1)C(=O)OC[C@@H](Cc1c[nH]c2ccccc12)NC(=O)[C@H](CC=C)CC(=O)N(CCO)Cc1ccccc1,.,16.4µM,.,.,/,/
O=C(O)c1ccc(/C=N/Nc2ncc(Cl)cc2Cl)cc1,.,?,.,.,.,.
O=C(Nc1cccc(Cl)c1)Nc1ccc2nccnc2c1,.,?,?,?,.,.
COc1ccc(NC(=O)CSc2n[nH]c(-c3ccccn3)n2)cc1,.,?,.,.,?,16µM
Cc1cc(C)cc(NC(=O)Oc2ccccc2N2CCCCC2)c1,.,.,.,.,.,.
CCn1c(SCC(=O)NC2CC2)nnc1-c1cccs1,.,.,.,.,/,/
COc1cc(C2Nc3ccccc3C(=O)N2c2ccccc2)ccc1O (configuration not stated),.,?,?,7.94µM,.,.
CN1CCN(c2nc(-c3cc4ccccc4o3)cs2)CC1,.,?,?,.,.,.
CCOC(=O)c1cnc(-n2nc(C)cc2C)nc1NCc1ccccc1,.,?,.,.,2.5µM,1.4µM
COc1ccc(NC(=O)CNCc2cccs2)c(OC)c1,/,/,/,.,/,/
COc1ccc(/C=C2\COc3ccccc3C2=O)cc1OC,.,?,?,.,?,?
CCOc1c(Cl)cc(/C=N/NC(N)=S)cc1OC,.,.,?,.,16µM,7.1µM
Cc1ccc(N(CCC#N)C(=O)CCl)cc1C,.,18µM,.,.,.,?
O=C(CSc1cn(CCNC(=O)c2ccc3ccccc3c2)c2ccccc12)NCc1ccco1,.,23.1µM,.,.,.,.
Cc1ccc2cc(NC(=O)c3ccc(C(C)(C)C)cc3)ccc2n1,.,?,.,?,.,.
COc1ccc(CN2CCN(C(=O)C3CCN(S(=O)(=O)c4cccs4)CC3)CC2)c(OC)c1OC,.,10.3µM,.,.,.,?
CCCn1c(N)c(C(=O)CSc2nnc(-c3ccco3)n2Cc2ccccc2)c(=O)[nH]c1=O,.,15µM,.,.,.,.

# High-throughput results deposited in PubChem BioAssay by National Center for Advancing Translational Sciences (NCATS).
